Experimental data taken from PubChem BioAssay (NCI).
The panel holds about 83,000 compounds, 20% with a hit somewhere; the sample as a whole holds those more often.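 Interpretation: 100, growth as untreated; towards 0, rising growth inhibition; 0, no net growth; 0 to -100, cell death. Compounds scoring below 10 were considered active.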 Values without a mark were called inactive. Calls of active or inactive are those of the source.

What was measured:
Assay in all cases: NCI-60 one-dose screen, 48 h (100 = growth as untreated, 0 = no growth, -100 = all killed)
Details in all cases: 10 µM
DU-145 prostate = test system: DU-145 prostate
K-562 leukemia = test system: K-562 leukemia
MALME-3M melanoma = test system: MALME-3M melanoma
MDA-MB-231 breast = test system: MDA-MB-231 breast
RXF 393 renal = test system: RXF 393 renal
SF-268 CNS = test system: SF-268 CNS
SF-295 CNS = test system: SF-295 CNS
SF-539 CNS = test system: SF-539 CNS
UACC-257 melanoma = test system: UACC-257 melanoma
M14 melanoma = test system: M14 melanoma
HCT-15 colon = test system: HCT-15 colon
SNB-75 CNS = test system: SNB-75 CNS
SNB-19 CNS = test system: SNB-19 CNS
U251 CNS = test system: U251 CNS
PC-3 prostate = test system: PC-3 prostate
SK-MEL-5 melanoma = test system: SK-MEL-5 melanoma
UACC-62 melanoma = test system: UACC-62 melanoma
LOX IMVI melanoma = test system: LOX IMVI melanoma
SK-MEL-28 melanoma = test system: SK-MEL-28 melanoma
HT29 colon = test system: HT29 colon

SMILES | growth (DU-145 prostate) | growth (K-562 leukemia) | growth (MALME-3M melanoma) | growth (MDA-MB-231 breast) | growth (RXF 393 renal) | growth (SF-268 CNS) | growth (SF-295 CNS) | growth (SF-539 CNS) | growth (UACC-257 melanoma) | growth (M14 melanoma) | growth (HCT-15 colon) | growth (SNB-75 CNS) | growth (SNB-19 CNS) | growth (U251 CNS) | growth (PC-3 prostate) | growth (SK-MEL-5 melanoma) | growth (UACC-62 melanoma) | growth (LOX IMVI melanoma) | growth (SK-MEL-28 melanoma) | growth (HT29 colon)
O=S(=O)(NC1c2ccccc2Oc2ccccc21)c1cc(Cl)ccc1Cl | 113% | 89.8% | 102% | 97.4% | 93.1% | 99.1% | 101% | 98.2% | 102% | 98.9% | 93.7% | 90.2% | 97.2% | 95.7% | 88.9% | 94.6% | 93.2% | 96.1% | 110% | 
CCc1c(C(=O)NCc2c(O)ccc3cccc(O)c23)[nH]c(C)c1C(C)=O | 55.1% | 16.8% | 37.4% | 48.3% | 58.8% | 31.1% | 11.8% | 56.3% | 35% | 30.9% | 14% | 56.6% | 53% | 33.4% | 27.4% | 1.58% (active) | 15.4% | 16.2% | 37.5% | 
CCOCC[P+](c1ccccc1)(c1ccccc1)c1ccccc1 | 59.8% | 20% | 61.1% | 63.5% | 79.2% | 61.9% | 39% | 56.2% | 14% | 60.8% | 98.8% | 46.7% | 48% | 38.3% | 33.4% | 21.6% | 33% | 52.5% | 67.9% | 
COCCOC(=O)NC(=O)Nc1ccc(C(=O)c2ccc(Cl)cc2)cc1 | 38.2% | 11.7% | 56.8% | 49.8% | 40% | 55.2% | 21.9% | 15.4% | 50.8% | 20.2% | 20.9% | 6.4% (active) |  | 37.8% | 32.1% | 5.54% (active) | 25.8% | 37.2% | 62.6% | 
S=c1c2ncccc2c(-c2ccccn2)nn1Cc1ccccn1 | 111% | 95.6% | 89.6% | 112% | 114% | 108% | 96% | 99.7% | 95.6% | 89.9% | 98.9% | 77.1% | 103% | 95% | 73.8% | 105% | 104% | 94.8% | 117% | 
COc1ccccc1NC1=C(N2CCCCC2)C(=O)c2ccccc2C1=O | 105% | 75.5% | 96.9% | 83% | 67.1% | 88.8% | 67.1% | 93.6% | 76.7% | 89.9% | 86.1% | 71.1% | 90.2% | 84.5% | 33.5% | 69% |  | 86.8% | 96.1% | 
CN1/C(=C\C(I)C(I)C2=[N+](C)c3ccccc3C2(C)C)C(C)(C)c2ccccc21 (configuration not stated) | 25.2% | 7.4% (active) | 10.9% | 12.2% | 36.3% | 24% | -18.2% (active) | 18.6% | -11.8% (active) | 20.3% | 13.8% | 14.5% | 18.9% | 7.67% (active) | 5.52% (active) | -97.4% (active) | 19.4% | 12% | 28.5% | 
CCNC(=S)NN | 97.9% | 43.9% | 70.4% | 90.5% | 100% | 103% | 89.4% | 100% | 56.8% | 87.2% | 86.1% |  | 97.2% | 87.2% | 60.7% | 102% |  | 96.8% | 107% | 
C[C@@H]1C(=O)N(C[C@H](Cc2ccccc2)NC(=O)OCc2ccccc2)[C@]1(Cc1ccccc1)C(=O)OCc1ccccc1 | 78.2% | 26.1% | 35.9% | 58.8% | 42.2% | 52.2% | 30% | 64.6% | 32.1% | 40.7% | 39.3% | 52.5% | 56.7% | 35.2% | 10.4% | 13.2% | 40.7% | 36.5% | 66.9% | 
CC(C)(C)CC(C)(C)c1ccc(O)c(Cc2ccc(Cl)cc2Cl)c1 | -89.2% (active) | -59% (active) | -89.4% (active) | -88.4% (active) |  | -83.6% (active) | -91.6% (active) | -75.5% (active) | -66.1% (active) | -87.9% (active) | -78.7% (active) | -77.7% (active) | -82.9% (active) | -95.3% (active) | -65.2% (active) | -95.1% (active) | -87.9% (active) | -95.4% (active) | -84.9% (active) | -92.4% (active)
O=c1[nH]c(=O)n(C2C[C@@H](O)[C@@H](CO)O2)cc1F (some centres not stated) | 37% | 9.63% (active) | 52.7% | 62.1% |  | 24.1% | 8.65% (active) | 5.71% (active) | 67.8% | -6.77% (active) | 39% | 20.3% | 41.6% | 34.2% | 44% | -69% (active) | 13.9% | 14.1% | 37.9% | 27.2%
C(=C\c1nc2ccccc2s1)/c1ccc(N2CCOCC2)s1 | 92.4% | 31.8% | 103% | 75.5% |  | 98.2% | 69% | 81.1% | 90.2% | 36.6% | 48.3% | 99.6% | 95.2% | 67.6% | 53.4% | 61.1% | 30.8% | 56.8% | 113% | 45.1%
Clc1cc(Cl)c(Cl)c(-c2nc(-c3cccnc3)cs2)c1 | 37.2% | 12% | 28.6% | 74% |  | 85.8% | 100% | 81.4% | 64.2% | 51.8% | 87.1% | 91.7% | 103% | 88.7% | 88.5% | 93.9% | 77.5% | 64.4% | 72.2% | 46.3%
COc1ccc(-c2[nH]ncc2/C=C/c2cc(C(F)(F)F)[nH]c(=O)n2)cc1 | 108% | 86.7% | 76.1% | 103% | 125% | 97.5% | 94.7% | 86.7% | 98.3% | 98.7% | 97% | 88% | 91% | 88.5% | 98.7% | 93.7% | 102% | 87.4% | 114% | 
Cc1ccc2oc(=O)cc(/C(=C3/C=CC=N3)c3ccc[nH]3)c2c1 | 0.492% (active) | -0.946% (active) | 25.6% | -6.98% (active) | -21.7% (active) | 12.7% | -23.9% (active) | -33.6% (active) | 6.21% (active) | -7.95% (active) | 5.43% (active) | 8.89% (active) |  |  | 8.12% (active) | -59.2% (active) | 11.8% | 0.877% (active) | 27.7% | 
CCCCCCCCCCCCCCCC(=O)N1CCN(C)CC1 | 87.2% | 15.9% | 90.3% | 54.7% | 77% | 73.7% | 83.7% | 73.9% | 91.8% | 80.2% | 73.2% | 88.8% | 105% | 78.7% | 68.8% | 81.7% | 88.8% |  | 88.7% | 
